VACV E9 pol inh = vaccinia E9 polymerase processive synthesis inhibitors, primary screen, biochemical, absorbance | Vaccinia virus DNA polymerase (E9) processive complex | in vitro processive DNA synthesis, absorbance read-out; active compounds read low | normalized absorbance, % (test concentration not listed) | hit rate 0.94% among 46,000; in the data active = normalized absorbance mostly below about 85%, no sharp cut-off; inactive = mostly above about 86%
Large screens that a line does not name were inactive. Shown is part of a subset that was picked to be rich in hits.

C=C(C)CSc1nnc(SCc2cccc3ccccc23)s1	none
c1csc(-c2nnc(CSc3cccc4cccnc34)o2)c1	none
COc1ccccc1C1CCN(C(=O)CSCc2cccc3ccccc23)CC1	none
CCOc1cccc(=O)c2c(C)n(-c3ccc(OC)cc3)c(C)c12	none
Cc1cc(C)c2c(n1)sc1c3c(c(=O)[nH]c12)C(c1cccc(Cl)c1)C(C#N)=C(N)O3 (configuration not stated)	none
Cc1ccc(SCC(=O)N[C@@H]2C[C@H]3CC[C@@H]2C3)cc1	none
COc1cc(Cc2nnc(C(=O)NC3CCCCCC3)o2)cc(OC)c1OC	none
N#Cc1ccccc1N=Cc1cccc(O)c1O	VACV E9 pol inh 86
O=S1NN(c2ccccc2)S(=O)NN1c1ccccc1 (configuration not stated)	none
CC[n+]1c(/C=C/Nc2ccccc2)sc2ccccc21	none
CN(C)[C@@H]1C(=O)C(C(N)=O)=C(O)[C@@]2(O)C(=O)C3=C(O)c4c(O)cccc4[C@@](C)(O)[C@H]3C[C@@H]12	none
O=C(CN1C(=O)/C(=C\C=C\c2ccccc2)SC1=S)Nc1ccc(F)cc1	none
Cc1ccnc(SCC(=O)Nc2cccc(C(F)(F)F)c2)n1	none
Cn1ccnc1SCC(=O)N1c2ccccc2C(C)(c2ccc(Cl)cc2)CC1(C)C (configuration not stated)	none
N#CC1C2=C(CCCC2)SC1NC(=O)c1cc2ccccc2oc1=O (configuration not stated)	none
COc1ccc2c(c1)c(-c1csc(N)n1)c(C)n2C	none
Cc1cc(OC(=O)c2ccco2)nc(SCc2c(Cl)cccc2Cl)n1	VACV E9 pol inh 50
Cc1ccc2c(c1)c1nc3ccccc3nc1n2CC(=O)O	none
CSC1=NC(=O)/C(=C\c2cccc3ccccc23)S1	VACV E9 pol inh 72.6
Cc1ccccc1C=Nc1ccccc1C#N	none
CCOC(=O)c1sc2nc(SCc3cccc(Cl)c3)n(Cc3cccs3)c(=O)c2c1C	none
CNC(=O)CCCc1nnc2n(C)c(=O)c3sccc3n12	none
O=c1cc(-c2ccccc2)[nH]c(=S)[nH]1	none
CC(NC(=O)c1cccc(C(=O)NC(C)c2ccccc2)c1)c1ccccc1 (configuration not stated)	none
O=C1/C(=C/C=C/c2ccccc2)SC(=S)N1c1cccc(F)c1	none
Cc1ccc(C)c(NC(=O)C(OC(=O)c2cccnc2Cl)c2ccccc2)c1 (configuration not stated)	none
COc1ccc(OC)c(NC(=O)CS(=O)(=O)c2cccc3nsnc23)c1	none
COc1ccc(CNC(=O)C2C(Oc3ccc(Cl)cc3Cl)C(=O)N2c2cccc(C)c2C)cc1 (configuration not stated)	none
CCOC(=O)c1c(NC(C)=O)sc(Br)c1-c1ccc(C)cc1	none
COC(=O)c1ccc(OC(=O)COC(=O)CN2C(=O)c3ccccc3C2=O)cc1	none
O=C(/C=C/c1ccc(Cl)cc1)OCC(=O)N1CCCCC1	none
CCC(=O)c1cc(Cl)cc(Cl)c1O	none
CCCN(CC1CC1)C(=O)c1cc(S(=O)(=O)N(CC)CC)ccc1Cl	none
Cc1cc(Cl)ccc1NS(=O)(=O)c1ccc2c(c1)[C@H]1C=CC[C@H]1[C@@H](c1ccccc1)N2	none
CCOC(=O)c1c(NC(=O)/C=C\C(=O)O)sc(C)c1-c1ccccc1	VACV E9 pol inh 63
COc1ccc(C2=NN3C(C2)c2cccc(OC)c2OC3(C)C)cc1 (configuration not stated)	none
COc1ccc(OC)c(N2C(=O)C=CC2=O)c1	none
O=C1NC(=O)C(=Cc2cccc3ccccc23)C(=O)N1	none
CCOc1cccc(=NC2CCCCC2)c2c(C)n(C)c(C)c12	VACV E9 pol inh 89
Cc1cccc(NC(=O)Nc2cccc(C)c2)c1	none
CCNc1nc2c(C)cccc2s1	none
COc1ccc2c(c1)CCC1C2=NN(C(C)=O)C1c1ccccc1 (configuration not stated)	none
C[n+]1c2cc(N)ccc2cc2ccc(N)cc21	VACV E9 pol inh 10
Cc1ccc2nc(NC(=O)c3ccccc3C(=O)O)sc2c1	none
Cc1[nH]n(-c2ccccc2)c(=O)c1Sc1ccc(Cl)cc1	none
CC(C)(CN1CCCCCC1)NS(=O)(=O)c1ccccc1	none
CN(C)Cc1ccc2ccc3cccc4ccc1c2c34	VACV E9 pol inh 12
N#CSCC(=O)c1cccs1	VACV E9 pol inh 61
CCN(CC)CCCNc1nc2cc(OC)c(OC)cc2c2nc(-c3ccccc3)nn12	VACV E9 pol inh 34
Cc1ccc(/C=C2\CC/C(=C\c3ccc(C)o3)C2=O)o1	none
COc1ccc(C(=O)NC(Cc2ccccc2)C(=O)N2CCCCC2)cc1 (configuration not stated)	none
O=C1NC(=Nc2cccc(C(=O)O)c2)S/C1=C/c1ccc(-c2ccc(C(=O)O)cc2)o1	VACV E9 pol inh 29
CN1C(=O)c2ccccc2Sc2ccc(C(=O)O)cc21	none
CN(C)c1ccc(/C=C2\SC(=O)NC2=O)cc1	none
CS(=O)(=O)NCC(O)Cn1c2ccccc2c2ccccc21 (configuration not stated)	none
CCSC1=NCCN1S(C)(=O)=O	none
CC(=C\c1ccccc1)/C=C1/SC(=O)NC1=O	none
Cc1[nH]n(-c2ccccc2)c(=O)c1C=Nc1cccc(N)c1	none
Cc1nn(-c2ccccc2)c2sc(C#N)c(N)c12	VACV E9 pol inh 80
Cc1nn(-c2ccccc2)c2sc(C(=O)O)cc12	none
Cc1ccc(NC(=S)C(C#N)C(N)=O)cc1Cl (configuration not stated)	none
Cc1c(CC(=O)O)c(=O)oc2c(C)c3occ(C(C)(C)C)c3cc12	none
COC(=O)c1cc2c(s1)CN(C1CCCc3ccccc31)C2 (configuration not stated)	none
CCN1C(=O)/C(=C\c2ccc(NC(=O)C(F)(F)F)cc2)SC1=S	none
N=C(N)c1cccc(NC(=O)Nc2cccc(C(=N)N)c2)c1	VACV E9 pol inh 77
Cn1c(C(=O)NC2CC2)cc2c(=O)n(C)c3ccccc3c21	none
c1ccc2c(c1)CCN(CCCNc1nc3ccccc3n3nnnc13)C2	none
CCc1nnc(NC(=O)c2ccc(N3C(=O)C4C5C=CC(C5)C4C3=O)cc2)s1 (configuration not stated)	none
Cc1ccc(C)c(NC(CC(=O)c2ccccc2)C(=O)O)c1 (configuration not stated)	none
O/N=C/C1=C(Cl)c2ccccc2CC1	VACV E9 pol inh 78
O=S(=O)(NC12CC3CC(CC(C3)C1)C2)c1cccc(C(F)(F)F)c1	none
CCc1ccc(-c2nc(CSCC(=O)N3CCc4ccccc43)c(C)o2)cc1	none
CCN1CCN(C(=O)NC(C(=O)NC2C(=O)N3C(C(=O)O)=C(CSc4nnnn4C)CSC23)c2ccc(O)cc2)C(=O)C1=O (configuration not stated)	none
O=C1N/C(=N\O)S/C1=C/c1ccc(O)cc1	VACV E9 pol inh 84
Cc1ccc(/C=C2/Sc3ccccc3NC2=O)cc1	none
O=C1CCCCC1C(=O)c1cccc(C(F)(F)F)c1 (configuration not stated)	none
O=C(O)CCCc1ccc2ccc3cccc4ccc1c2c34	VACV E9 pol inh 80
CN(C)S(=O)(=O)c1ccc(C(=O)Nc2ccccc2)cc1	none
CN(Cc1ccco1)C(=O)CN1C(=O)/C(=C\c2ccc(C(F)(F)F)cc2)Sc2ccccc21	none
CCCC[C@@H](C=O)NC(=O)[C@H](CC(C)C)NC(=O)[C@H](CC(C)C)NC(C)=O	none
O=C(NC1CC1)c1cccc(C(F)(F)F)c1	none
O=C(O)c1cc(C=Nc2ccc(S(=O)(=O)NC3NC=CS3)cc2)c2c(c1)COCO2 (configuration not stated)	VACV E9 pol inh 52
CC(C)CCNc1cc(C(C)C)c(C#N)c2nc3ccccc3n12	none
O=C(NC1CCCCC1)c1c[nH]c2ccccc2c1=O	none
O=S(=O)(c1ccc(F)cc1)N1CCN=C1SCc1ccc(F)cc1	none
Cc1cc(N2CCCC2)ccc1/C=C(/C#N)c1ccc(F)cc1	none

High-throughput results from PubChem BioAssay.
